The other results are listed elsewhere or left out. The hit rate among all sequences tested is not known here.
Biological target: furin, P09958
Experiment: furin cleavage Z-score vs untreated control; higher = more cleavage, active = 3.5 or more, inactive = 1 or less, 8 variable residues between constant flanks
Method in brief: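 Read counts from sequencing released DNA gave abundance for each bead-bound 8-mer peptide–cDNA fusion cut by purified furin over 7.5, 15 or 30 min. The cleavage Z-score compares log counts with furin-free reactions after lowess adjustment and median absolute deviation scaling.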
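Also: purified furin at 1:10 enzyme:substrate in 50 mM HEPES pH 7.5.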

furin, P09958, sequence (P09958 whole entry): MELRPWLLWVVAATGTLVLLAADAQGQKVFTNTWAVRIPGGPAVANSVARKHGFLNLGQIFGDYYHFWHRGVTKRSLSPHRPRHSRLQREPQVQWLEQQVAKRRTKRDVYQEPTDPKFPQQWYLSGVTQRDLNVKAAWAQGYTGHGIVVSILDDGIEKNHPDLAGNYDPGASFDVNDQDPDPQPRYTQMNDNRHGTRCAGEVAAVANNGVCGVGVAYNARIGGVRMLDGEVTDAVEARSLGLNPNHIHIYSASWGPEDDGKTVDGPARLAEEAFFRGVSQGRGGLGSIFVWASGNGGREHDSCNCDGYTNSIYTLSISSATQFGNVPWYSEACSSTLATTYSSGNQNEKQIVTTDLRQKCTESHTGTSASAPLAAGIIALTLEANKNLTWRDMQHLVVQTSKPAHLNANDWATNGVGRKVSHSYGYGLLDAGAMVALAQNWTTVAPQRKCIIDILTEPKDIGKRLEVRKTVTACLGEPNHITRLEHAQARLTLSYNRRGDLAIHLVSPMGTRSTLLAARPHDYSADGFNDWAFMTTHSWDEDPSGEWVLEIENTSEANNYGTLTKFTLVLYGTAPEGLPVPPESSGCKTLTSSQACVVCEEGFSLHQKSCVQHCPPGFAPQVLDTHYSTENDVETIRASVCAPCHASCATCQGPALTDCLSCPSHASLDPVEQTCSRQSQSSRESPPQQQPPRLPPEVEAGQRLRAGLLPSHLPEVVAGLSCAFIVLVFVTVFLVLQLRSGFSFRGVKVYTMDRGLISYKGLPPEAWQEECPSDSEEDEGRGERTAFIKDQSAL

Sequence | furin cleavage Z-score (7.5 min) | furin cleavage Z-score (15 min) | furin cleavage Z-score (30 min)
CASYLKGSSGAGNASASA [HC740] | -0.0827 (inactive) | -0.32 (inactive) | -1.27 (inactive)
CAIQRLHGLSAGNASASA [HC1602] | -1.82 (inactive) | 1.34 | -0.804 (inactive)
CAWVVTSTWVAGNASASA [HC2148] | -0.151 (inactive) | 0.93 (inactive) | -1.01 (inactive)
CACTMLVCGDAGNASASA [HC1526] | -1.57 (inactive) | -1.58 (inactive) | 0.193 (inactive)
CARFGRQDEGAGNASASA [FS-1947] | -2.89 (inactive) | -0.0904 (inactive) | -0.336 (inactive)
CASKGRRRKDAGNASASA [FS-1656] | 5.25 (active) | 6.69 (active) | 5.72 (active)
CARKRRSLGDAGNASASA [FS-2976] | 11.1 (active) | 13.3 (active) | 9.59 (active)
CARKRRVRKDAGNASASA [FS-1560] | 8.86 (active) | 7.9 (active) | 6.61 (active)
CAFKIRMYVGAGNASASA [HC474] | -0.697 (inactive) | 0.386 (inactive) | -0.234 (inactive)
CARTIRSFEGAGNASASA [FS-2240] | 3.24 | 4.83 (active) | 5.83 (active)
CARTNRDMHGAGNASASA [FS-3109] | -0.446 (inactive) | 1.17 | -0.99 (inactive)
CARKRRVLTPAGNASASA [FS-2979] | -0.402 (inactive) | -0.0349 (inactive) | -1.55 (inactive)
CALYFQSGTVAGNASASA [TV3] | -1.09 (inactive) | -1.65 (inactive) | -0.81 (inactive)
CAVFSQMETKAGNASASA [HC648] | -1.33 (inactive) | -0.992 (inactive) | -0.89 (inactive)
CAGYTGDFDSAGNASASA [HC882] | 0.222 (inactive) | -2.26 (inactive) | -1.5 (inactive)
CAICESAGVQAGNASASA [HC1532] | 0.831 (inactive) | -0.227 (inactive) | -1.02 (inactive)
CARKGRCVEPAGNASASA [FS-2686] | 3.13 | 3.86 (active) | 4.66 (active)
CARTGRPVEPAGNASASA [FS-2822] | -0.133 (inactive) | -0.269 (inactive) | -0.327 (inactive)
CARRKRKNKDAGNASASA [FS-1967] | -0.815 (inactive) | 0.207 (inactive) | 1.06
CARRKRLRQDAGNASASA [FS-2780] | 0.471 (inactive) | 0.0552 (inactive) | 1.44
CARRNRLRKDAGNASASA [FS-87] | 7.91 (active) | 8.84 (active) | 6.68 (active)
CARKRRSTNEAGNASASA [FS-2039] | 13.4 (active) | 14 (active) | 10.3 (active)
CARKGRNKEIAGNASASA [FS-2687] | 0.916 (inactive) | 0.216 (inactive) | 0.59 (inactive)
CARKRKGSDDAGNASASA [FS-2696] | 1.74 | 0.267 (inactive) | -0.22 (inactive)
CARKRRSTDFAGNASASA [FS-2217] | 9.58 (active) | 11.2 (active) | 9.06 (active)
CAQVPSPEFFAGNASASA [HC1218] | -1.13 (inactive) | -0.661 (inactive) | 0.459 (inactive)
CAVTVPHPNIAGNASASA [HC838] | 0.905 (inactive) | 1.12 | 1.65
CASLLAPGAKAGNASASA [HC361] | -0.751 (inactive) | -1.11 (inactive) | -0.788 (inactive)

— the supplement of paper PMC3545927
